Screen size: about 330,000 compounds; about 4,400 (1.3%) were called active. This excerpt belongs to a sample that is enriched for actives. A number with no mark means an inactive call.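 The calls were made as follows: active = growth inhibition of the mutant yeast at or above 50%; inactive = the rest.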
Assay: growth inhibitors of tim23-1 mutant yeast, primary screen, luminescence, uHTS (AID 463212);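 also: temperature-sensitive mutant grown at 25 °C; plate controls were DMSO-treated mutant yeast for no effect and medium wells lacking yeast for full effect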
Conditions: S. cerevisiae tim23-1 growth, BacTiter-Glo luminescence, 24 h; at 20 µM; active compounds read high

SMILES | inhibition
COC(C[C@@H]1O[C@@H]1C(=O)[C@H](C)OCc1ccccc1)OC | -16.7%
CCCc1cc(C(=O)Nc2ccc(Cl)cn2)cs1 | 33%
CN1CCN(C(=O)c2ccc(-c3ccc(Br)cc3)o2)CC1 | 4.87%
CCN(CC(=O)Nc1cc(Cl)ccc1C)C(=O)CSCc1ccccc1 | 18.4%
Cc1ccc(NC(=S)N2CCN(c3ncccn3)CC2)cc1C | 19%
CCSC1(SCC)N=C(N)C2(C#N)C(c3ccccc3)NC(C)=CC12C#N (stereo unspecified) | 9.77%
CN1CCN(c2nc(Nc3ccc(O)cc3)nc3ccccc23)CC1 | -37.1%
CSc1ncnc2sc(C)c(C)c12 | -2.76%
O=C(/C=C/c1ccccc1)c1ccccc1O | 55.8% (active)
Cc1cc(C)nc(S/C=C/C(=O)c2ccccc2)n1 | 83.3% (active)
CN(C)c1ccc(N/C=C/C(=O)C(F)(F)F)cc1 | 6.08%
CC1CCC(NC(=O)C2c3ccccc3C(=O)N2Cc2ccc3c(c2)OCO3)CC1 (stereo unspecified) | 9.09%
O=C(c1cnn2ccccc12)N1CCc2ccccc21 | 5.86%
COC(=O)C(C)NC(=O)COc1ccc2ccccc2c1 (stereo unspecified) | 7.67%
COc1ccccc1C(=O)NC(=O)COC(=O)c1ccco1 | 1.32%
O=[N+]([O-])c1ccc(N=Cc2c(O)ccc3ccccc23)cc1 | 55.5% (active)
COc1ccc(-n2c(SCC(=O)Nc3ccc4c(c3)OCO4)nnc2C(C)N2CCCCC2)cc1 (stereo unspecified) | 0.001%
Cc1cccc(C)c1N1C(=O)CN(Cc2ccccc2)C1=S | 54.6% (active)
COc1cccc(CN2C(=O)CCC2(C)C(=O)NC2CCCCCC2)c1 (stereo unspecified) | -1.86%
O=C(/C(=C/c1cccc(Cl)c1)c1nc2ccccc2[nH]1)c1ccccc1 | 44.9%
COc1cccc(Oc2ccc(N)cc2)c1 | 8.39%
COc1ccccc1CCCNC(=O)C1CCC(=O)N(CCN2CCOCC2)C1 (stereo unspecified) | -0.497%
CCOc1cc2[nH]c(=S)n(CCN3CCCCC3C)c(=O)c2cc1OCC (stereo unspecified) | 14.8%

SMILES | inhibition
Cc1cccc(-[n+]2c(-c3cccc(Br)c3)[nH]c3nc4ccccc4nc32)c1 | 22.7%
O=S(=O)(NCCCc1ccccc1)c1ccc(Br)cc1 | 33.6%
CCCC(=O)N1CCN(c2nnc(-c3ccc(C)cc3)c3ccccc23)CC1 | 50.5% (active)
Cc1ccc(S(=O)(=O)N2CCC(C(=O)OCC(=O)N3CC(=O)Nc4ccccc43)CC2)cc1 | 14.9%
Cc1cc(C(C)(C)C)cc(C)c1N | 9.69%
COc1cc(OC)c(C(=S)N2CCCC2)cc1OC | 11.7%
COc1ccc(C(C(=O)NCC2CCCO2)N(C(=O)Cn2nnc3ccccc32)c2ccc(NC(C)=O)cc2)cc1OC (stereo unspecified) | 15.6%
CCOc1ccc(NC(=O)CCC(=O)n2nc(C)cc2C)cc1 | 14.6%
N#Cc1ccc(C(c2ccc(C#N)cc2)n2cncn2)cc1 | 9.59%
CSCC[C@H](NC(=O)N1CCn2c1nc1ccccc12)C(=O)NCc1ccc2c(c1)OCO2 | -0.587%
CCOC(=O)Cc1cc(=O)[nH]c(/N=C(\N)Nc2ccc(OC)cc2)n1 | -4.74%
COc1cc(NC(=O)c2cccs2)ccc1NC(=O)c1ccccc1Cl | 55.3% (active)
CCOc1ccc(C(=O)Nc2cccc(SC)c2)cc1 | 10.1%
CSc1ccccc1NC(=O)c1cc(C2CC2)on1 | 15.5%
Cc1cccc(NC(=O)c2nc(S(=O)(=O)Cc3ccccc3)ncc2Cl)c1 | 75.9% (active)
Cc1ccccc1NC(=S)NNC(=O)c1cccc(Br)c1 | 14.7%
Nc1nc(SCC(=O)Nc2ccc(Cl)cc2C(F)(F)F)n[nH]1 | 3.1%
CCc1ccc(Oc2nc([N+](=O)[O-])nn2C)cc1 | 27.6%
O=C(Cc1ccccc1)NCC1OCCc2ccccc21 (stereo unspecified) | 4.02%
COc1ccc(N2C(=O)CC(Sc3n[nH]c(-c4ccc(C)cc4)n3)C2=O)cc1 (stereo unspecified) | 28.8%
Cc1cccc(NC(=S)Nc2ccc(Cl)c(Cl)c2)c1 | 60.8% (active)
Nc1cc(N)nc(SCC(=O)Nc2cccc(S(=O)(=O)N3CCCCC3)c2)n1 | -8.43%
CCOC(=O)C1=C(C)N=c2s/c(=C\C(=O)OC)c(=O)n2C1c1ccc(OC)cc1 (stereo unspecified) | 52.3% (active)

SMILES | inhibition
Cc1ccc(NS(=O)(=O)c2cn(C)c(=O)n(C)c2=O)c(C)c1 | 11%
Cc1cc(C)nc(SCc2ccccc2C#N)n1 | 8%
O=C(COC(=O)/C(=C/c1cccs1)c1cccs1)NCc1ccccc1Cl | 24%
COc1ccc(N(CC(=O)Nc2ccc(C)cc2C)S(=O)(=O)c2ccccc2[N+](=O)[O-])c(OC)c1 | 19.7%
CCOc1ccc(C(C)C)cc1S(=O)(=O)n1nc(C)cc1C | 36.9%
O=C(N/N=C/c1cccc(Br)c1)c1ccc(N2CCCC2=O)cc1 | 12.3%
CC(C)NC(=O)NNc1c(Cl)cncc1Cl | 2.69%
C=CCNC(=O)c1ccc2c3n(nc2c1)-c1ccc(C)cc1CO3 | 57.6% (active)
N/C(=N\OC(=O)Nc1ccc(Cl)c(Cl)c1)c1ncc(C(F)(F)F)cc1Cl | 73.9% (active)
Cc1ccc(OCCCCN2CCCCC2)c(Br)c1 | 16.7%
CC(=NCc1ccc2c(c1)OCO2)C1=C(O)c2ccccc2C1=O | 51.6% (active)
CCc1ccc(NC(=O)CS(=O)CC(=O)N2CCN(c3ccccc3F)CC2)cc1 (stereo unspecified) | -23.1%
Cc1ccc2cc3cc(C(=O)N4CCCCCC4)oc3nc2c1 | 53.8% (active)
O=C1NC(Nc2nc3ccccc3s2)(C(F)(F)F)C(=O)N1C1CCCCC1 (stereo unspecified) | 58.9% (active)
Cc1cc(NC(=O)CSCc2nc(-c3cccc(Cl)c3)oc2C)no1 | 1.1%
CC1Cn2c(nnc2-c2cccs2)S1 (stereo unspecified) | 3.29%
COc1ccc(C)cc1NC(=O)CSc1nnc(CC(=O)Nc2ccccc2F)n1C | 3.22%
COc1ccccc1C(C)NC(=O)Cc1ccsc1 (stereo unspecified) | -5.87%
CCC(=O)Nc1ccc(C(=O)CSc2nnc(CNc3ccc(Cl)cc3)o2)cc1OC | -7.17%
O=C(OCc1cc2ccccc2[nH]c1=O)c1cccnc1 | -4.57%
Cc1cccc(NC(=O)c2ccc([N+](=O)[O-])o2)c1 | 7.53%
Cc1ccccc1-n1nc(SCC(=O)O)sc1=S | -2.14%
Oc1ccc(/C=N/Nc2ccc(C(F)(F)F)cn2)cc1O | 16.3%

SMILES | inhibition
Cc1ccc(Oc2cnn(-c3ccccc3)c(=O)c2Br)cc1 | 55.2% (active)
COc1ccc(N(CC(=O)NC2CCCCC2)S(=O)(=O)c2c(C)[nH]c(=O)[nH]c2=O)cc1 | 6.85%
CC(C)c1ccc(NC(=O)[C@@H](NC(=O)N2CC(=O)Nc3ccccc32)C(C)C)cc1 | 10.9%
Oc1ccccc1-c1cc(-c2ccc(Cl)cc2)n[nH]1 | 56.4% (active)
CC/C(O)=C1\C(=O)CC(C)(C)CC1=NCCc1nc2ccccc2[nH]1 | -7.57%
O=C(N[C@H]1C/C=C\C(c2ccc(F)cc2)N(Cc2ccccc2)C(=O)C1)OCC1c2ccccc2-c2ccccc21 (stereo partly specified) | 38.6%
Cc1nn(Cc2ccc(Cl)c(Cl)c2)c(C)c1NC(=O)c1cc(C2CC2)on1 | 56.6% (active)
COc1ccc(C/C(N)=N/OC(=O)c2ccco2)cc1OC | 2.63%
COC(=O)NNC1=CC(=O)CC(C)(C)C1 | -3.94%
CC(=O)c1ccc(NC(=O)c2ccc(-n3cncn3)c([N+](=O)[O-])c2)cc1 | -6.94%
O=C(O)c1ccc(/C=N/NC(=S)NCc2ccccc2)cc1 | -1.86%
CCc1cccc(NC(=O)CCCN2C(=O)C(c3ccccc3)Oc3cccnc32)c1 (stereo unspecified) | 35.3%
CC(C)CCNC(=O)c1ccc2c(Cl)c3c(nc2c1)CCC3 | 43.3%
O=C(NCc1ccccc1Cl)C1CCCO1 (stereo unspecified) | 3.86%
O=C(Cc1c(F)cccc1Cl)Nc1ncc([N+](=O)[O-])s1 | 55.4% (active)
Fc1ccc(-c2ccc(NCCN3CCOCC3)nn2)cc1 | -3.29%
CSc1ccccc1OCc1cc(C(=O)N2C[C@H]3CC[C@H]2C3)no1 | 18.7%
Cc1ccc(CNC(=O)Cn2cnc(S(=O)(=O)N3CCCCC3)c2)o1 | -6.13%
O=C(CCCNS(=O)(=O)c1cccc2nsnc12)NCCN1CCN(c2ccccc2F)CC1 | 1.63%
Cc1ccc(S(=O)(=O)c2c[nH]c3ccc(C)cc3c2=O)cc1 | -5.69%
CCc1nnc(NS(=O)(=O)c2ccc(NC(=S)NC(=O)/C=C/c3cccs3)cc2)s1 | 96.1% (active)
CC(=O)N/C(=C/c1ccc(OC(F)F)cc1)C(=O)O | 0.72%

Reference: PubChem BioAssay AID463212 (Sanford-Burnham Center for Chemical Genomics, 2010)
